Laboratory results taken from PubChem BioAssay AID1159580 (chemical genetic matrix, 2015).
The whole screen tested about 5,500 compounds, of which about 2,000 (36%) were called active. Another 18% or so got no clear call; they are omitted. No stated cut-off is given here; in the data, active means normalized growth mostly below about 0.91 (no sharp cut-off); inconclusive means no clear call, values can overlap the other calls; inactive means mostly above about 0.92. This is one part of the list.

Assay: chemical genetic growth profiling, strain panel (AID 1159580);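 further: tested at 20 µM; growth read once vehicle control cultures reached saturation at 30 °C; 1 = growth at the plate median or of vehicle wells; lower values mean less growth of the strain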
Details: growth OD

Measured: normalized growth

Cc1onc(-c2ccccc2Cl)c1C(=O)N[C@@H]1C(=O)N2[C@@H]1SC(C)(C)[C@@H]2C(=O)O
inactive: S. cerevisiae deletion strains, locus YJR066W, strain TOR1, hits give low values 0.986 | S. cerevisiae deletion strains, locus YKL009W, strain mrt4, hits give low values 1.02 | S. cerevisiae deletion strains, locus YKL068W, hits give low values 1.02 | S. cerevisiae deletion strains, locus YKL085W, strain MDH1 (second series), hits give low values 1.02 | S. cerevisiae deletion strains, locus YKL085W, strain MDH1, hits give low values 1.02 | S. cerevisiae deletion strains, locus YKL160W, strain elf1, hits give low values 1.02 | S. cerevisiae deletion strains, locus YKL190W, strain CNB1, hits give low values 1.01 | S. cerevisiae deletion strains, locus YKR001C, strain vps1, hits give low values 1.03 | S. cerevisiae deletion strains, locus YKR026C, strain gcn3, hits give low values 1.05 | S. cerevisiae deletion strains, locus YKR091W, strain srl3, hits give low values 1.02 | S. cerevisiae deletion strains, locus YLL001W, strain dnm1, hits give low values 1.02 | S. cerevisiae deletion strains, locus YLL026W, hits give low values 1.01 | S. cerevisiae deletion strains, locus YLL041C, strain sdh2, hits give low values 1.02 | S. cerevisiae deletion strains, locus YLR027C, strain aat2, hits give low values 1.01 | S. cerevisiae deletion strains, locus YLR039C, strain RIC1, hits give low values 1.02 | S. cerevisiae deletion strains, locus YLR058C, strain SHM2, hits give low values 1.02 | S. cerevisiae deletion strains, locus YLR102C, strain apc9, hits give low values 1.03 | S. cerevisiae deletion strains, locus YLR113W, strain HOG1, hits give low values 1.05 | S. cerevisiae deletion strains, locus YLR221C, strain rsa3, hits give low values 0.979 | S. cerevisiae deletion strains, locus YLR258W, strain gsy2, hits give low values 1.02 | S. cerevisiae deletion strains, locus YLR262C, strain YPT6 (second series), hits give low values 1 | S. cerevisiae deletion strains, locus YLR262C, strain YPT6, hits give low values 1.01 | S. cerevisiae deletion strains, locus YLR268W, strain sec22, hits give low values 1.04 | S. cerevisiae deletion strains, locus YLR320W, strain mms22, hits give low values 1 | S. cerevisiae deletion strains, locus YLR330W, strain CHS5, hits give low values 1.01 | S. cerevisiae deletion strains, locus YLR342W, strain FKS1 (second series), hits give low values 1.02 | S. cerevisiae deletion strains, locus YLR342W, strain FKS1, hits give low values 1.02 | S. cerevisiae deletion strains, locus YLR357W, strain rsc2, hits give low values 1.03 | S. cerevisiae deletion strains, locus YLR370C, strain arc18, hits give low values 1.02 | S. cerevisiae deletion strains, locus YLR371W, strain rom2, hits give low values 1.03 | S. cerevisiae deletion strains, locus YLR384C, strain iki3, hits give low values 1.02 | S. cerevisiae deletion strains, locus YLR418C, strain cdc73, hits give low values 1.04 | S. cerevisiae deletion strains, locus YML016C, strain PPZ1, hits give low values 1.01 | S. cerevisiae deletion strains, locus YML032C, strain rad52, hits give low values 1.01 | S. cerevisiae deletion strains, locus YML120C, strain ndi1, hits give low values 1.04 | S. cerevisiae deletion strains, locus YML124C, strain tub3, hits give low values 1.03 | S. cerevisiae deletion strains, locus YMR058W, strain fet3, hits give low values 1.04 | S. cerevisiae deletion strains, locus YMR078C, strain ctf18, hits give low values 1.04 | S. cerevisiae deletion strains, locus YMR125W, strain sto1, hits give low values 1.04 | S. cerevisiae deletion strains, locus YMR129W, hits give low values 1.01 | S. cerevisiae deletion strains, locus YMR205C, strain PFK2, hits give low values 1.04 | S. cerevisiae deletion strains, locus YMR223W, strain ubp8, hits give low values 1.02 | S. cerevisiae deletion strains, locus YMR231W, strain pep5, hits give low values 1.02 | S. cerevisiae deletion strains, locus YMR263W, strain SAP30, hits give low values 1.02 | S. cerevisiae deletion strains, locus YMR307W, strain GAS1, hits give low values 1.03 | S. cerevisiae deletion strains, locus YNL067W, strain RPL9B, hits give low values 1.02 | S. cerevisiae deletion strains, locus YNL071W, strain lat1, hits give low values 1.01 | S. cerevisiae deletion strains, locus YNL153C, strain GIM3, hits give low values 1.01 | S. cerevisiae deletion strains, locus YNL183C, strain NPR1, hits give low values 0.968 | S. cerevisiae deletion strains, locus YNL209W, strain ssb2, hits give low values 1.01 | S. cerevisiae deletion strains, locus YNL233W, strain BNI4, hits give low values 1.01 | S. cerevisiae deletion strains, locus YNL248C, strain rpa49, hits give low values 0.948 | S. cerevisiae deletion strains, locus YNL250W, strain rad50, hits give low values 1.01 | S. cerevisiae deletion strains, locus YNL271C, strain bni1, hits give low values 1.03 | S. cerevisiae deletion strains, locus YNL298W, strain CLA4, hits give low values 1.04 | S. cerevisiae deletion strains, locus YNL307C, strain MCK1, hits give low values 1.04 | S. cerevisiae deletion strains, locus YNL322C, strain KRE1 (second series), hits give low values 1.01 | S. cerevisiae deletion strains, locus YNL322C, strain KRE1, hits give low values 1 | S. cerevisiae deletion strains, locus YNR049C, strain mso1, hits give low values 1.02 | S. cerevisiae deletion strains, locus YNR052C, strain pop2, hits give low values 1.01 | S. cerevisiae deletion strains, locus YOL012C, strain htz1 1.96 | S. cerevisiae deletion strains, locus YOL147C, strain pex11, hits give low values 1.03 | S. cerevisiae deletion strains, locus YOR001W, strain rrp6, hits give low values 1.04 | S. cerevisiae deletion strains, locus YOR061W, strain CKA2, hits give low values 1.01 | S. cerevisiae deletion strains, locus YOR069W, strain VPS5, hits give low values 1.01 | S. cerevisiae deletion strains, locus YOR070C, strain gyp1, hits give low values 1.01 | S. cerevisiae deletion strains, locus YOR080W, strain dia2, hits give low values 1.03 | S. cerevisiae deletion strains, locus YOR083W, strain WHI5, hits give low values 1.03 | S. cerevisiae deletion strains, locus YOR106W, strain vam3, hits give low values 1.03 | S. cerevisiae deletion strains, locus YOR136W, strain idh2, hits give low values 1.03 | S. cerevisiae deletion strains, locus YOR144C, strain elg1, hits give low values 1.02 | S. cerevisiae deletion strains, locus YOR184W, strain ser1, hits give low values 1.03 | S. cerevisiae deletion strains, locus YOR231W, strain MKK1, hits give low values 1.01 | S. cerevisiae deletion strains, locus YOR265W, strain rbl2, hits give low values 1.02 | S. cerevisiae deletion strains, locus YOR270C, strain vph1, hits give low values 1.04 | S. cerevisiae deletion strains, locus YOR290C, strain snf2, hits give low values 1.01 | S. cerevisiae deletion strains, locus YOR316C, strain cot1, hits give low values 1.03 | S. cerevisiae deletion strains, locus YPL051W, strain arl3, hits give low values 1.02 | S. cerevisiae deletion strains, locus YPL055C, strain LGE1, hits give low values 1.03 | S. cerevisiae deletion strains, locus YPL078C, strain atp4, hits give low values 1.03 | S. cerevisiae deletion strains, locus YPL106C, strain sse1, hits give low values 1.03 | S. cerevisiae deletion strains, locus YPL240C, strain hsp82, hits give low values 1.01 | S. cerevisiae deletion strains, locus YPL241C, strain CIN2, hits give low values 1 | S. cerevisiae deletion strains, locus YPL256C, strain CLN2, hits give low values 1.01 | S. cerevisiae deletion strains, locus YPR119W, strain clb2, hits give low values 1.03 | S. cerevisiae deletion strains, locus YPR141C, strain kar3, hits give low values 1.04 | S. cerevisiae deletion strains, locus YPR163C, strain tif3, hits give low values 1.04 | S. cerevisiae deletion strains, locus YPR167C, strain met16, hits give low values 1.03 | S. cerevisiae deletion strains, strain wtn01, hits give low values 1.02 | S. cerevisiae strains, strain wild type, hits give low values 1.01
